Most compounds without a hit are left out; they make up all but 1.3% or so of the library.
GCN5L2 inh: inhibitors of human GCN5L2 histone acetyltransferase. Q92830. GCN5L2 HAT assay, ThioGlo1 CoA-SH fluorescence. Potency, µM (highest dose often 58.9 µM), for inactives: top-dose activity change, negative = inhibition, hits mostly inhibitors. 0.21% of 390,000 active. AID 504327; also: potency is read from the fitted curve at half-maximal effect
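Titration-based screen in which CoA formation is detected via maleimide probe ThioGlo1 (50uM) turning fluorescent on thiol reaction; substrates H3(1-25) 75uM and acetyl-CoA 70uM, GCN5L2 20nM, 20 min incubation at room temperature.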
GALK inh: galactokinase (human) inhibition; P51570; 0.007% of 270,000 active; Potency, µM (top dose mostly 57.5 µM), for the others: top-dose activity change, negative = inhibition, hits mostly inhibitors; Purified GALK, Kinase-Glo residual ATP luminescence; also: potency is read from the fitted curve at half-maximal effect
Target sequence (P51570 whole entry, looked up): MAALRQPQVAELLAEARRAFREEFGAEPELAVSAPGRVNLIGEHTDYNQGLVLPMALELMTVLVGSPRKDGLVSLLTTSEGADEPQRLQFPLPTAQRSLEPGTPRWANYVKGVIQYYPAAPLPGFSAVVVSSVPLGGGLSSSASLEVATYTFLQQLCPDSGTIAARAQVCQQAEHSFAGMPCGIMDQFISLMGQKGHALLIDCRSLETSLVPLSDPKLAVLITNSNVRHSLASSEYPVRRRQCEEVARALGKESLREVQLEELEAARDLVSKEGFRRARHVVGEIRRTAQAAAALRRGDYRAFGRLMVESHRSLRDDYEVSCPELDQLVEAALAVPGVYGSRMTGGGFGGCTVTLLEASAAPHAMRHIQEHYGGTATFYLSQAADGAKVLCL
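Compounds were pin-transferred into ATP buffer (35 uM final), then GALK plus galactose (5 nM, 100 uM final) was added. After 1 h at room temperature, Kinase-Glo Plus was added and luminescence read after 10 min.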
TrxR1 substrate: rat thioredoxin reductase 1 substrate activity | purified TrxR1 substrate turnover, NADPH consumption readout | Potency, µM (doses to about 114 µM), inactives show at the top dose activity change, negative = substrate turnover | 0.01% of 390,000 active; also: potency is read from the fitted curve at half-maximal effect; nearly all actives have a fitted effect of over 50% in size
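Rat TrxR1, dispensed at 90 nM, was prereduced with 400 uM NADPH (final) for 5 min at ~22 deg C, then incubated with compound 15 min before 400 uM selenite. A first-read NADPH fluorescence drop versus no-compound background flagged substrates.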
Giardia killer: Giardia lamblia killing | Giardia lamblia trophozoite viability | activity change, % at 7.66 µM, hits read low | 0.15% of 340,000 active | AID 540267; in the data active = activity change below about -80%; inconclusive = between about -30% and that limit;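 also: parasites exposed to compound for two days anaerobically before the ATP read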
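Viability, read as ATP luminescence: trophozoites at 100 cells/well, compound added, 48 hrs anaerobic at 37 deg C, then 15-30 min room-temperature development before reading.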
TrxR1 inh: rat TrxR1 inhibition; recombinant rTrxR1, NADPH fluorescence consumption, selenite substrate; Potency, µM (top dose mostly 114 µM), without a hit: at the highest dose activity change, negative = inhibition, most hits filed as inhibitors; 1% of 390,000 active; also: potency is read from the fitted curve at half-maximal effect; nearly all actives have a fitted effect of over 65% in size
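Rat TrxR1 (90 nM in the dispensed reagent) was pre-reduced with 400 uM NADPH for 5 min at room temperature, then incubated with compound for 15 min. After 400 uM selenite was added, NADPH fluorescence (Ex 340/Em 450 nm) was followed for 8 min.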
Pin1 inh: inhibitors of human Pin1; Q13526; Pin1 FP peptide displacement, HiFluor488, 10 min; Potency, µM (series often up to 115 µM), inactives show top-dose activity, negative = inhibition, usual class: inhibitors; 0.009% of 390,000 active; AID 504891; active = well fitted inhibition curve with a large enough effect in the polarisation, with a control signal flat, not every such curve was filed as active; inconclusive = small, poorly fitted or top-dose-only effect, or effect the other way, or a change in a side signal; inactive = no such curve, though single readings can be large or run the other way; the % refers to the polarisation; also: potency is read from the fitted curve at half-maximal effect
Target sequence (Q13526 whole entry, looked up): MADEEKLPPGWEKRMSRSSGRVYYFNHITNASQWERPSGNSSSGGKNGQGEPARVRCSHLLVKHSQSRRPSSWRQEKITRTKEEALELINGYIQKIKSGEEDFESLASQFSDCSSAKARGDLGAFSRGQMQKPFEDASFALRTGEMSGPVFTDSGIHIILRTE
* = called active by the depositor; ? = inconclusive; nt = not tested or not shown; ! = a repeat was not active; [ ] = remark or other dose. Unless noted, calls follow the shape of the dose curve; as a rule, active = well fitted curve in the direction sought with a large enough effect; inconclusive = small, poorly fitted or top-dose-only effect, or another doubt; inactive = no such curve, though single readings can be large; an effect the other way counts as inactive or inconclusive. % is scaled to controls: 0 for no effect and ±100 for the full control effect.

SMILES	GCN5L2 inh	GALK inh	TrxR1 substrate	Giardia killer	TrxR1 inh	Pin1 inh
COc1ccc(CNc2nc(-c3ccco3)nn2C(=O)c2ccccc2Cl)cc1	-16%	nt	-1%	nt	9%	-2%
N#C/C(=C/c1ccc(N2CCCCCC2)o1)c1ccc(Cl)cc1	-23%	0%	-8%	12	8.9µM*	?
CCC(=O)N(CCC(c1ccco1)C(C)C)Cc1ccccc1 (stereo not given)	-8%	-1%	-4%[57.1 µM]	0	7%[57.1 µM]	-2%
COc1cc(/C=C2/C(=O)c3cccc([N+](=O)[O-])c3C2=O)c(Br)cc1O	?	-3%	-16%	-5	28µM*	-27%
O=c1c2ccccc2nc2sc(Nc3ccc4c(c3)CCC4)nn12	nt	nt	nt	nt	nt	68%
O=C(O)/C=C/c1cc(F)c(S(=O)(=O)N2CCN(S(=O)(=O)c3ccc4c(c3)OCCO4)CC2)cc1F	nt	nt	nt	nt	nt	3%
NC(=O)N/N=C\c1ccc([N+](=O)[O-])o1	1%[21.4 µM]	nt	nt	nt	nt	nt
CCc1cccc(NC(=O)CSC2=NS(=O)(=O)c3ccccc32)c1	-2%	2%	3%[57.1 µM]	-2	3.2µM*	0%
Cc1c(C(=O)c2no[n+]([O-])c2C(=O)c2cnn(C)c2C)cnn1C	1%	6%	-5%	20	1.3µM*	nt
CN(C)CCCN(C(=O)CCc1ccccc1)c1nc2c(F)cccc2s1	-5%	-2%	-1%	-9	1%	4%
CC(=O)c1ccc2noc(-c3ccc(C)cc3)c2c1	-10%	-1%	8%	-10	7.1µM*	13%
O=C(CC1(O)C(=O)N(CCc2ccccc2)c2ccccc21)c1ccco1 (stereo not given)	0%	0%	13%[57.1 µM]	-9	4%[57.1 µM]	1%
NN/C(=C\[N+](=O)[O-])Nc1ccccc1	-4%	11%	0%	-12	16µM*	6%
CCN(CC)S(=O)(=O)c1ccc2oc(C(=O)NCc3ccccc3OC)c(C)c2c1	-9%	nt	5%	nt	5%[2.29 µM]	29%
COc1ccc(C2Nc3ccccc3C(=O)N2Cc2ccccc2)cc1COc1ccc(Cl)cc1 (stereo not given)	nt	nt	nt	nt	nt	8%
O=C(CCl)Nc1ccccc1Sc1ccc(Cl)cc1	-4%	0%	-9%	-6	8.9µM*	-14%
O=C(NCc1ccccc1)C1CCN(c2nc(-c3ccc(Br)cc3)cs2)CC1	nt	nt	nt	nt	nt	15%
CC(=O)C1=C(c2ccccc2)OC(N)=C(C#N)C1c1ccccc1C (stereo not given)	3%	0%	-3%	-12	-12%	1%
Cc1ccc(NS(=O)(=O)c2ccc3c(c2)CCC(=O)N3)cc1F	nt	nt	nt	nt	nt	-9%
C#Cc1nc(Nc2cccc(Cl)c2)nc(NC2CCCC2)n1	nt	nt	nt	nt	nt	7%
COc1cccc(Cn2c(CNC(=O)Cc3cccc(C)c3)nc3cccnc32)c1	-6%	nt	3%[57.1 µM]	nt	35%[57.1 µM]	0%
O=C(Nc1ccc(Cc2ccncc2)cc1)C1CCC(N2C(=O)C3C4C=CC(C5CC45)C3C2=O)CC1 (stereo not given)	-6%	-5%	-8%	7	0%	-11%
CC(C)(C)n1ncc2c(=O)n(Cc3ccccc3Cl)cnc21	nt	nt	-2%	nt	1%	nt
O=c1[nH]c(Nc2ccc(F)cc2)cc2ccccc12	-8%	-2%	32%	-4	11µM*	?
COc1ccc([S+](=O)([O-])N2CCN([S+](=O)([O-])c3ccc4c(c3)OCCO4)CC2)c(OC)c1	nt	nt	nt	nt	nt	23%
SMILES	GCN5L2 inh	GALK inh	TrxR1 substrate	Giardia killer	TrxR1 inh	Pin1 inh
Cc1ccc(S(=O)(=O)Cc2ccc(C(=O)O)o2)cc1	-8%	1%	0%	-16	25µM*	-27%
CCOC(=O)CSc1n[nH]c(=S)s1	25µM*	-2%	-16%	6	?	-2%
N#Cc1ccsc1NC(=O)COC(=O)CCS(=O)(=O)c1ccccc1	-13%	nt	3%[57.1 µM]	-7	-2%[2.29 µM]	13%
O=[N+]([O-])c1ccc(O/N=[N+](\[O-])N2CCN(c3ccccc3)CC2)c([N+](=O)[O-])c1	nt	nt	-7%	nt	32µM*	nt
CCCOc1ccc(C(=O)CCNC(Cc2c[nH]c3ccccc23)C(=O)O)cc1 (stereo not given)	-7%	nt	3%	-2	1.8µM*	4%
CC1=NOC(=O)/C1=C\c1ccc(-c2cc(Cl)ccc2Cl)o1	-23%	-14%	10%	47	16µM*	19%
O=C(COc1ccccc1)N(Cc1cccnc1)c1nc2ccc(F)cc2s1	-5%	nt	-4%[57.1 µM]	nt	0%[57.1 µM]	3%
Clc1ccc(N=c2ssnc2Cl)nc1	-1%	2%	-4%[57.1 µM]	21	-3%[57.1 µM]	-2%
CC1CCCC(C)N1C(=O)COC(=O)/C=C/c1ccc(Br)o1 (stereo not given)	-23%	nt	-10%	-23	35µM*	?
CCOC(=O)C(=Cc1cc(=O)c(OC)co1)C(=O)OCC	-1%	nt	2%	-25	3.5µM*	2%
Cc1cccc2c1N(C)C(=O)C2=O	1%	2%	6%[57.1 µM]	0	22%	-8%
COc1cccc(CNCCSc2nnnn2C)c1OCc1ccc(Cl)cc1	-3%	nt	-2%	nt	-1%	16%
Cc1c(S(=O)(=O)c2ccccn2)c(N)n(Cc2ccccc2)c1C	2%	3%	2%[57.1 µM]	8	11µM*	?
COc1ccc(N2CCN(C(=O)c3c(C)oc4ncn(CC(C)C)c(=O)c34)CC2)cc1	-4%	nt	-1%	nt	7%	0%
CC(=O)N1CCc2cc(S(=O)(=O)NC(CC(C)C)C(=O)NCCc3ccc(C)cc3)ccc21 (stereo not given)	-1%	nt	-2%	nt	5%	-13%
OCC1O[C@H]([S-])[C@H](O)[C@@H](O)[C@@H]1O.[Au+] (stereo not given in full)	117%	nt	13%[57.1 µM]	nt	0.25µM*	nt
O=C1C(SCCO)=C(SCCO)C(=O)c2ccccc21	-12%	nt	10µM*	3	16µM*	?
COc1ccc(C(O)(CCc2ccccc2)CCN2CCCCC2)cc1 (stereo not given)	-8%	-1%	7%[57.1 µM]	34	8.9µM*	-2%
CCCS(=O)(=O)c1c(S(=O)(=O)CCC)c2c(N)cccn2c1C(=O)c1ccccc1	-4%	1%	-13%	19	-36%	2%
COc1ccc(CN2CCNC(=O)C2CC(=O)NCc2cc(C)n(C)n2)c(F)c1 (stereo not given)	-1%	0%	1%	10	40µM*	-15%
COc1ccc(Cl)c(Cn2cnc3c(cnn3C(C)(C)C)c2=O)c1F	nt	nt	5%	nt	3%	nt
O=C(N/N=C\C=C\c1ccco1)c1cncc(Br)c1	-26%	-2%	-16%	-2	50µM*	?
C=C1C(=O)[C@@]23[C@H](O)C[C@@H]4C(C)(C)CC[C@H](O)[C@@]4(C)[C@@H]2CC[C@@H]1[C@H]3O	0%	nt	3%	-11	14µM*	9%

Screening data deposited in PubChem BioAssay by National Center for Advancing Translational Sciences (NCATS).
